High-throughput results from PubChem BioAssay.
Sfp inh: inhibitors of Bacillus subtilis Sfp phosphopantetheinyl transferase. Potency, µM, hits mostly inhibitors. Biochemical Sfp PPTase activity, qHTS. actives 3.5% (n = 310,000). Q9F4F7;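 note: the enzyme is Sfp with the accession as filed and its product quenches rhodamine fluorescence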
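Buffer: 50 mM Hepes-Na pH 7.6, 10 mM MgCl2, 0.01% Nonidet P-40, 0.01% BSA. Enzyme 15 nM, pre-exposed to compound 15 min; substrates then added and fluorescence change tracked over 30 min.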
JMJD2A Tudor: inhibitors of human JMJD2A Tudor domain. Potency, µM (series often up to 114 µM), actives largely listed as inhibitors. actives 4.4% (n = 390,000). AID 504339. AlphaScreen JMJD2A-Tudor / H3K4me3 peptide binding; note: nearly all actives have a fitted effect of over 50% in size
L3MBTL1 inh: inhibitors of human L3MBTL1; AID 485360; Q9Y468; Potency, µM (doses to about 57.1 µM), most hits filed as inhibitors; AlphaScreen L3MBTL1–H3K9me1 peptide binding; actives 0.66% (n = 230,000); note: nearly all actives have a fitted effect of over 60% in size
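First, the protein-peptide complex forms for 30 min at room temperature (L3MBTL1 50 nM, biotinylated H3K9me1 peptide 75 nM). Next, compounds are pin-transferred and incubated 30 min. Finally, AlphaScreen beads are added and read after 30 min.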
BAZ2B block: blocks human BAZ2B; Q9UIF8; AlphaScreen BAZ2B-H3K14Ac peptide displacement; Potency, µM (titrated, usually from 114 µM), most hits filed as inhibitors; actives 4.4% (n = 360,000); AID 504333; note: nearly all actives have a fitted effect of over 60% in size
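Protein-peptide AlphaScreen: BAZ2B 50 nM, b-H3K14Ac 50 nM, 1x PBS pH 7.4 + 0.01% Tween-20. Preincubation 30 min RT; cpd 30 min RT (top 110 uM); beads 20 min RT, light-protected.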
G9a block: blocks human histone lysine methyltransferase G9a | Q96KQ7 | G9a H3K9 monomethylation, AlphaScreen, 2 h | Potency, µM (titrated, usually from 102 µM), most hits filed as inhibitors | actives 8.8% (n = 350,000) | AID 504332; note: nearly all actives have a fitted effect of over 75% in size
Target sequence (Q96KQ7 913-1193 limits assumed): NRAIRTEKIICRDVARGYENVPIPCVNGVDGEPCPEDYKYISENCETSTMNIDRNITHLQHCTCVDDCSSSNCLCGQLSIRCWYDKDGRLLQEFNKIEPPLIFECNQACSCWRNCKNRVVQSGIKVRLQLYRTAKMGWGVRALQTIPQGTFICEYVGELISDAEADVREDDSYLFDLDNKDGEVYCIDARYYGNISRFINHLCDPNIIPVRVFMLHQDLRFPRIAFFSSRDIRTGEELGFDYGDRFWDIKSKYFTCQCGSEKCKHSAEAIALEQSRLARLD
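Quantitative HTS format: methyltransferase activity on a biotin-tagged H3K9 peptide is measured by AlphaScreen, using a rabbit anti-monomethyl-H3K9 antibody with streptavidin donor and anti-IgG acceptor beads. Final levels are 20 nM enzyme, 500 nM peptide, 20 uM SAM; 2 h RT.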
HP1b binding inh: HP1-beta chromodomain-methylated histone interaction inhibition | P83916 | AlphaScreen HP1-beta / biotin-H3K9me3 peptide binding | Potency, µM (highest dose often 114 µM), hits mostly inhibitors | actives 0.56% (n = 390,000); note: nearly all actives have a fitted effect of over 70% in size
Target sequence (P83916 whole entry, looked up): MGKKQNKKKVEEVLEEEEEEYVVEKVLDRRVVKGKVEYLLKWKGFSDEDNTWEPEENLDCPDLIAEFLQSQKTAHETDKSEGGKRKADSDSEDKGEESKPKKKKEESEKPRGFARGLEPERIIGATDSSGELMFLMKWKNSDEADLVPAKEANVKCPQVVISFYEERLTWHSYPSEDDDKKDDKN
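Compound inhibition of the preformed complex between 50 nM HP1-beta and 50 nM biotinylated H3K9me3 peptide was read by AlphaScreen. Buffer was PBS pH 7.4 with 0.01% Tween-20. Incubations ran 30 min at room temperature, with 10 ug/mL donor/acceptor beads.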
Hits are given with their value; – = inactive; ? = inconclusive; · = not tested or not shown; [ ] = remark or other dose. An excerpt weighted towards active compounds, which were near 12% of everything screened. Calls come from the whole dose curve; as a rule, active = well fitted curve in the direction sought with a large enough effect; inconclusive = small, poorly fitted or top-dose-only effect, or another doubt; inactive = no such curve, though single readings can be large; an effect the other way counts as inactive or inconclusive.

SMILES	Sfp inh	JMJD2A Tudor	L3MBTL1 inh	BAZ2B block	G9a block	HP1b binding inh
Cc1ccccc1NC(=O)Cn1c(=O)n(CCCCCC(=O)NCc2ccc3c(c2)OCO3)c(=O)c2sccc21	·	–	·	–	–	–
COc1ccc(Cn2c(O)c(C=Nc3ccc(OC)cc3)c3ccccc3c2=O)cc1	–	–	–	–	–	–
COc1ccccc1OCC(=O)N1CCN(C(=O)COc2ccccc2OC)CC1	–	–	·	–	39.8µM	–
CCc1ccc(NC(=O)NCc2cccnc2)cc1	–	–	·	–	·	–
Cc1cc(C)cc(N2CN=c3s/c(=C\c4ccco4)c(=O)n3C2)c1	–	–	–	?	–	–
CC(CC(=O)O)Nc1ccccc1O (stereo unspecified)	35.5µM	0.1µM	–	44.7µM	2µM	–
CC(=O)c1ccc(NC(=O)c2ccc3nc(-c4ccco4)c(-c4ccco4)nc3c2)cc1	13µM	45µM	·	11µM	1.8µM	8.9µM
CC(=O)Nc1ccc(S(=O)(=O)NCc2ccc3c(c2)cc(C)n3C)cc1	–	?	·	?	79µM	–
Cc1occc1C(=O)NNC(=S)NC(=O)COc1ccc(Cl)cc1Cl	–	–	·	–	8.9µM	?
COc1cc(CNCc2ccccn2)ccc1OCC(=O)NC(C)(C)C	–	?	–	50µM	–	–
CCOc1ccc(N2C(=O)CC(NCCNc3ccc([N+](=O)[O-])cn3)C2=O)cc1 (stereo unspecified)	–	–	–	–	3.2µM	–
S=c1[nH]nc(-c2ccc(Cl)cc2)n1-c1ccc2c(c1)OCCO2	?	?	–	–	1.78µM	–
CC(=O)c1ccc(-n2nncc2C(C)(C)C)cc1	–	–	–	–	–	–
CC1SC(=S)N(c2ccc(N(C)C)cc2)C1=O (stereo unspecified)	–	?	·	?	45µM	–
CCc1cc(/C(Cc2ccccn2)=N\Nc2ccccc2)c(O)cc1O	–	?	–	50µM	2.5µM	?
CCOC(=O)CSc1nnc(Cc2ccccc2)n1Cc1ccco1	?	–	–	–	?	–
COc1cc(C(C(=O)NC2CCCCC2)N(Cc2cccs2)C(=O)Cc2c[nH]c3ccccc23)cc(OC)c1OC (stereo unspecified)	–	–	–	–	–	–
CCOC(=O)c1c(CSc2ccccc2)n(C)c2ccc(O)c(CN3CCOCC3)c12	–	–	–	35µM	40µM	–
O=C(O)c1cc(-c2ccccc2)n(-c2ccccc2C(=O)O)n1	–	28µM	–	–	?	–
Cc1nc2nc(-c3ccco3)[nH]n2c(=O)c1Cc1ccccc1	–	–	–	–	–[12.7 µM]	–
Cc1cc(NC(=O)C(C)SCC(=O)OCc2ccc(Cl)cc2Cl)no1 (stereo unspecified)	·	–	–	–	–[12.7 µM]	–
COc1cc(/C=N/Nc2nc(C)cc(=O)[nH]2)ccc1O	–	–	·	–	–[0.501 µM]	–
CCOC(=O)c1ccc(N2C(=O)c3[nH]nc(-c4ccc(C)cc4)c3C2c2ccc(O)cc2)cc1 (stereo unspecified)	·	–	·	·	–	–
COC(=O)C(=O)/C=C(\O)c1ccc(C)cc1	?	79µM	–	?	2µM	–
Cc1cc(S(=O)(=O)Nc2ccc(C(=O)NCC(c3ccco3)N(C)C)cc2)ccc1F (stereo unspecified)	·	–	–	–	–[0.501 µM]	–
SMILES	Sfp inh	JMJD2A Tudor	L3MBTL1 inh	BAZ2B block	G9a block	HP1b binding inh
CCc1ccc2nc(N(CCCN(C)C)C(=O)c3ccc(S(=O)(=O)N(C)C4CCCCC4)cc3)sc2c1	44.7µM	?	·	?	?	–
COc1ccccc1C(=O)NCC(=O)NCCC(c1ccccc1)c1ccccc1	·	–	–	–	?	–
COc1ccc(O[C@H]2C=C[C@@H](c3ccccc3)O[C@H]2COC(=O)CC/C(C)=N\OC[C@@H](O)COCc2ccco2)cc1	–	·	·	·	·	·
CCOc1ccc2[nH]c3c(c2c1)CNCC3	–	?	–	–	71µM	–
CCOC(=O)CN1C(=O)S/C(=C/C=C/c2ccc(N(C)C)cc2)C1=O	–	16µM	–	10µM	10µM	13µM
O=C(O)CCCNc1cc(N2CCN(C3CCCCC3)CC2)c2noc3c2c1C(=O)c1ccccc1-3	·	35.5µM	·	31.6µM	15.8µM	22.4µM
COc1ccc(/C=C/C(=O)c2cc3c(cc2N)OCO3)cc1	?	28.2µM	·	22.4µM	17.8µM	39.8µM
O=c1nc2n(CCO)c3ccccc3cc-2c(=O)[nH]1	·	–	·	·	·	–
Cn1c(/N=C/c2ccccc2[N+](=O)[O-])nc2ccccc21	?	–	–	–	79µM	–
Nc1ccc2nc(-c3ccc(Cl)cc3)[nH]c2c1	–	?	·	–	?	–
CCc1nc2cccnc2n1-c1ccc(CC(=O)NC(C)CC)cc1 (stereo unspecified)	–	–	·	–	–	–
CN1CCN(C(=O)C2CCCN(S(=O)(=O)c3ccc(Cl)cc3)C2)CC1 (stereo unspecified)	–	0.71µM	·	50µM	10µM	?
CCCc1c(C(=O)NNc2cccc(Cl)c2)cnn1-c1ccccc1	–	?	–	–	35µM	–
Cc1[nH][nH]c(=O)c1C(c1ccc(-c2ccc(C(=O)O)cc2)o1)c1c(C)[nH][nH]c1=O	–	–	?	56.2µM	3.55µM	?
COc1ccc(N2C(=O)CN=C2Nc2nc(C)cc(C)n2)cc1	?	45µM	–	–	–[12.7 µM]	–
CCc1cc(-c2[nH]ncc2-c2ccc([N+](=O)[O-])cc2)c(O)cc1OC	–	50µM	·	40µM	50µM	?
COc1ccc(CN2C(=O)c3oc4ccccc4c(=O)c3C2c2ccc(O)c(OC)c2)cc1 (stereo unspecified)	–	–	–	–	–	–
CCOc1ccc(C(C(=O)NC2CCCC2)N(C(=O)c2snc(C(N)=O)c2N)c2cccc(O)c2)cc1 (stereo unspecified)	–	–	·	–	–	–
CCOC(=O)c1cnc2c(OC)cccc2c1N1CCN(c2ccccc2OC)CC1	79µM	?	–	?	?	–
Cc1ccc(Nc2c3c(nc4nncn24)CCC3)cc1C	·	–	·	–	–	–
COCCn1nnnc1CN1CCOCC1	–	–	–	–	50µM	–
Cc1cccc(C)c1Nc1c(-c2ccccn2)nc2ccc(Cl)cn12	·	?	·	?	–	–
CN1CCN(C(=S)NC(=O)/C=C/c2ccccc2Cl)CC1	–	–	–	–	44.7µM	–
CCCCN(C(=O)C1CC(=O)N(Cc2ccc(C)cc2)C1)c1c(N)n(CC(C)C)c(=O)[nH]c1=O (stereo unspecified)	–	–	·	–	?	–
CC(C)CCN(C(=O)c1csnn1)C(C(=O)NC1CCCCC1)c1ccc(F)cc1 (stereo unspecified)	–	–	·	–	–	–
COCCN(C(=O)COC(=O)CCC(=O)c1cccs1)c1c(N)n(Cc2ccccc2)c(=O)[nH]c1=O	·	–	–	–	–[0.501 µM]	–
CC(=O)Nc1nc(=S)n(-c2ccccc2)[nH]1	15.8µM	17.8µM	–	?	3.98µM	?
